In the supplement of paper PMC12024424 one finds growth reduction data, which are given here for 37 compounds.

Counter-ions that a name gives are not always drawn.

The test system of this experiment is Staphylococcus aureus Sa2 (MRSA, cystic fibrosis isolate). The experiment is described as follows: growth reduction vs untreated control (OD550); higher = stronger antibacterial activity. The settings on record: 0.1 mM; 24 h. How it is done:
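Single-dose screen of the MedChem Express Drug Repurposing Library (0.1 mM, 1% DMSO) against planktonic MRSA S. aureus Sa2 (CF isolate) in TSB in 96-well plates, 37 °C aerobic, 24 h. Assays were run in triplicate and repeated twice.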
For the compound `Cc1nc(Nc2ccc(F)cc2)nc(N2CCc3ccccc3C2C)c1C` (configuration not stated) [Revaprazan (hydrochloride)], the growth reduction is 93.4%. Under `O=C(c1ccc(OCCN2CCCCC2)cc1)c1c(-c2ccc(O)cc2)sc2cc(O)ccc12` [Raloxifene (hydrochloride)] stands 99.8%; under `Cn1cc(-c2ccncc2)c(-c2ccc(OCc3ccc4ccccc4n3)cc2)n1` [Mardepodect], 100%; under `N#Cc1ccc(Oc2ccc3c(c2)COB3O)cc1` [Crisaborole], 100%. For the compound `CCCCCCNC(=O)n1cc(F)c(=O)[nH]c1=O` [Carmofur], the growth reduction was determined as 100%. The compound `O=C(NCC12CC3CC(CC(C3)C1)C2)c1cc(CCCNCCCO)ccc1Cl` [AZD9056 (hydrochloride)] yielded a growth reduction of 100%. In the case of `CC(OC(=O)c1ccc(Cc2c(O)c3ccccc3oc2=O)cc1)(C(F)(F)F)C(F)(F)F` [Tecarfarin], the growth reduction was 100%.

The compound `CNCc1ccc(C)c(NC(=O)c2ccc(Nc3nc(-c4ccccc4)c4ccccc4n3)cc2)c1` showed a growth reduction of 100%. `C=C[C@@H]1C[C@]1(NC(=O)[C@@H]1C[C@@H]2CN1C(=O)[C@H](C(C)(C)C)NC(=O)O[C@@H]1C[C@H]1CCCCCc1nc3ccc(OC)cc3nc1O2)C(=O)NS(=O)(=O)C1CC1` [Grazoprevir hydrate]: the growth reduction came out at 100%. `C[C@H](CCC(=O)O)[C@H]1CC[C@H]2[C@@H]3CC[C@@H]4C[C@H](O)CC[C@]4(C)[C@H]3C[C@H](O)[C@]12C` [Deoxycholic acid] came in with a growth reduction of 98.3%. Compound `Cc1cc2c(F)c(Oc3ncnn4cc(OC[C@@H](C)OC(=O)[C@H](C)N)c(C)c34)ccc2[nH]1` [Brivanib (alaninate)] yielded a growth reduction of 100%.

Compound `Clc1ccc(Nc2nnc(Cc3ccncc3)c3ccccc23)cc1` [Vatalanib (dihydrochloride)] returned a growth reduction of 100%. `Cc1cc(Nc2ncc(Cl)c(Nc3ccccc3S(=O)(=O)C(C)C)n2)c(OC(C)C)cc1C1CCNCC1` [Ceritinib] yielded a growth reduction of 100%. On to `Cc1ccc(Sc2ccccc2N2CCNCC2)c(C)c1` [Vortioxetine], for which the growth reduction turned out to be 100%. Regarding `Cc1cccc(/C=N/Nc2cc(N3CCOCC3)nc(OCCc3ccccn3)n2)c1` [Apilimod (mesylate)], the growth reduction came to 97.4%. Take `CCCCCCCCOc1ccccc1C(=O)Nc1ccc(C(=O)OCC[N+](C)(CC)CC)cc1` [Otilonium (bromide)]: the growth reduction was 100%. For the compound `C#C[C@]1(O)CC[C@H]2[C@@H]3CCc4cc(OC5CCCC5)ccc4[C@H]3CC[C@@]21C` [Quinestrol], the growth reduction turned out to be 100%.

For `C=C(C)[C@@H]1CC[C@]2(C(=O)O)CC[C@]3(C)[C@H](CC[C@@H]4[C@@]5(C)CC[C@H](OC(=O)CC(C)(C)C(=O)O)C(C)(C)[C@@H]5CC[C@]43C)[C@@H]12` [Bevirimat], the growth reduction was 96.7%. Take `OC(c1cc(C(F)(F)F)nc2c(C(F)(F)F)cccc12)C1CCCCN1` (configuration not stated) [Mefloquine (hydrochloride)]: the growth reduction was 100%.

`O=C(O)Cc1ccccc1Nc1c(Cl)cccc1Cl` [Diclofenac] yielded a growth reduction of 100%. On to `O=C(O)c1ccc(-n2nc(-c3ccccc3O)nc2-c2ccccc2O)cc1` [Deferasirox], for which the growth reduction is 96.2%. Under `CN(C(=O)CN(CCO)CC(=O)N(C)C(C)(C)Cc1ccccc1)C(C)(C)Cc1ccccc1` [Oxethazaine] stands 100%. In turn, `C=CC(=O)Nc1cc(Nc2nccc(-c3cn(C)c4ccccc34)n2)c(OC)cc1N(C)CCN(C)C` [Osimertinib mesylate] yielded a growth reduction of 100%.

The compound `O=c1ccc2ccc(O)c(O)c2o1` [Daphnetin] gave a growth reduction of 94.5%.

Compound `COc1cc2c(Oc3ccc(NC(=O)C4(C(=O)Nc5ccc(F)cc5)CC4)cc3F)ccnc2cc1OCCCN1CCOCC1` [Foretinib] returned a growth reduction of 94.8%.

Turning to `CC1=C(C)C(=O)C(CCCCCCCCCC[P+](c2ccccc2)(c2ccccc2)c2ccccc2)=CC1=O` [Visomitin], the growth reduction was determined as 100%. Compound `CN[C@H]1CN(c2ccc3c(=O)c(C(=O)O)cn(-c4nccs4)c3n2)C[C@@H]1OC` [Voreloxin (Hydrochloride)] registered a growth reduction of 100%. `COc1cc(NS(C)(=O)=O)ccc1Nc1c2ccccc2nc2ccccc12` [Amsacrine (hydrochloride)] came in with a growth reduction of 93.4%. In the case of `COCCN1CCC(N(Cc2ccc(-c3ccc(C(F)(F)F)cc3)cc2)C(=O)Cn2c(SCc3cccc(F)c3F)cc(=O)c3ccccc32)CC1` [Rilapladib], the growth reduction was determined as 100%.

As for `C#C[C@]1(O)CC[C@H]2[C@@H]3CCc4cc(O)ccc4[C@H]3CC[C@@]21C` [Ethynyl Estradiol], the growth reduction is 99.9%. `CC[C@H](C)C(=O)O[C@H]1C[C@@H](C)C=C2C=C[C@H](C)[C@H](CC[C@@H]3C[C@@H](O)CC(=O)O3)[C@H]21` [Lovastatin]: the growth reduction stood at 100%. With `C1CCC(C(CC2CCCCN2)C2CCCCC2)CC1` (configuration not stated) [Perhexiline maleate], the growth reduction worked out at 100%. In turn, `CC(C)OC(=O)CCC/C=C\C[C@@H]1[C@@H](/C=C/[C@@H](O)COc2cccc(C(F)(F)F)c2)[C@H](O)C[C@@H]1O` [Travoprost] displayed a growth reduction of 100%. Compound `CN1C(=O)[C@@H](NC(=O)c2n[nH]c(Cc3ccccc3)n2)COc2ccccc21` came in with a growth reduction of 90.3%. In turn, `CC1(C)CCC(C)(C)c2cc(NC(=O)c3ccc(C(=O)O)cc3)ccc21` [Tamibarotene] gave a growth reduction of 95.5%. With `CC1(C)CCC(C)(C)c2cc(Cn3cccn3)c(/C=C/c3ccc(C(=O)O)cc3)cc21` [Palovarotene] the figure was 100%; with `CN(CCCCCCCCCCN(C)C(=O)Oc1cccc([N+](C)(C)C)c1)C(=O)Oc1cccc([N+](C)(C)C)c1` [Demecarium Bromide], 100%.
